Measured values taken from PubChem BioAssay AID720513 (Broad Institute, 2013).
Hit rate of the full screen: of about 2,100 compounds, about 480 (23%) were called active. About 5% were inconclusive and are not listed. Only a sample is shown. Potency and affinity values are given separately. A number with no mark means an inactive call.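 The calls were made as follows: active = fitted curve reaches 40% activation at or below the top valid concentration, in every replicate test; inconclusive = replicate tests disagree on the call; inactive = the rest, including activity in the opposite direction.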

Test: PGC1a acetylation increase, cellular AlphaLISA – cell-based, cherry-picked samples, set 6, dose response (AID 720513);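 also: cells made to overexpress flag tagged PGC1a plus GCN5 acetyltransferase by viral infection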
Details: U2OS PGC1a acetylation AlphaLISA, overnight, 0 = neutral, -100 = inhibitor control; series mostly up to 19.5 µM; activation (acetylation increase): at the top concentration

| Structure (SMILES) | activation (acetylation increase) | outcome |
| --- | --- | --- |
| Cn1nc(C(C)(C)C)cc1NC(=O)C1(C)CCN1C(=O)C1(c2ccccc2)CCCC1 (centres undefined) | 1.04% |  |
| COc1ccc(-c2onc(C)c2-c2ccc(C(=O)OC(C)C)o2)c(O)c1 | 14.5% |  |
| N#Cc1ccc(CCc2ccccc2)[nH]c1=O | 2.14% |  |
| NS(=O)(=O)c1ccc(-c2ccc(/C=C3\C(=O)Nc4cc(Cl)ccc43)o2)cc1 | -10.5% |  |
| O=C(Nc1nc2c(s1)CN(Cc1ccccc1)CC2)c1c(F)cccc1F | -21.4% |  |
| COc1ccc(-c2[nH]ncc2CN(C)C(C)c2ccon2)cc1F (centres undefined) | -24.4% |  |
| COc1ccc(OC)c(-n2c(-c3ccc(C)cc3)n[nH]c2=S)c1 | 18.7% |  |
| COc1cccc(-n2c(-c3cccc(S(=O)(=O)N(C)C)c3)n[nH]c2=S)c1 | -8.6% |  |
| COc1cccc(S(=O)(=O)N[C@H]2CC[C@H](CC(=O)NCc3ccc(F)cc3)O[C@@H]2CO)c1 | 19.6% |  |
| CCC(C)C(NC(=O)C1CCC(C)CC1)C(=O)NCc1cccnc1 (centres undefined) | 28.8% |  |
| Cc1ccc(S(=O)(=O)Nc2ccccc2C(=O)NCc2cccnc2)cc1 | -21.2% |  |
| CCn1cc(C(=O)NCc2cccnc2)c2cc(OC)c(OC)cc2c1=O | 12.7% |  |
| COc1cccc(Cn2c(NCc3cccnc3)nc3c2c(=O)n(C)c(=O)n3C)c1 | -13.5% |  |
| COc1ccc2nc(NCc3cccnc3)sc2c1 | -12.2% |  |
| C[C@H]1CN([C@@H](C)CO)C(=O)c2cc(C3=CCCC3)cnc2O[C@@H]1CN(C)C(=O)c1cccnc1 | 7.97% |  |
| Cc1ccccc1S(=O)(=O)N[C@H]1CC[C@H](CCn2cc(Cc3ccccc3)nn2)O[C@@H]1CO | -0.755% |  |
| COc1ccccc1C#Cc1ccc2c(c1)O[C@@H](CN(C)Cc1cccnc1)[C@H](C)CN([C@@H](C)CO)S2(=O)=O | -89.7% |  |
| CO[C@H]1CN(C)C(=O)c2cc(NS(=O)(=O)c3cn(C)cn3)ccc2OC[C@@H](C)NC[C@H]1C | -17.3% |  |
| CCCCN(c1ccccc1)c1ncnc(N)c1[N+](=O)[O-] | -11.8% |  |
| COC(=O)c1cccc(NC(=O)CSc2nnc(C)n2C)c1 | -21.3% |  |
| COc1ccccc1Nc1nc(NCCC(C)C)nc(N)c1[N+](=O)[O-] | 27% |  |
| Cn1nnnc1Sc1ncnc2scc(-c3cccc(S(C)(=O)=O)c3)c12 | -11.9% |  |
| Cc1ccc(C)c(S(=O)(=O)N(C(=O)c2ccncc2)c2ccc(OC(=O)c3ccncc3)cc2)c1 | -16% |  |
| C=CCNC(=O)c1cnn(-c2ccccc2)c1-c1ccccc1 | -2.56% |  |

| Structure (SMILES) | activation (acetylation increase) | outcome |
| --- | --- | --- |
| CO[C@@H]1CN(C)C(=O)c2ccc(NC(C)=O)cc2OC[C@@H](C)N(C(=O)Cc2cccnc2)C[C@@H]1C | 28.7% |  |
| O=C(Cn1ncc(Cl)c(Cl)c1=O)NCC1CCCCC1 | -101% |  |
| C[C@@H]1CN([C@H](C)CO)C(=O)Cc2cc(NC(=O)CCC(F)(F)F)ccc2O[C@H]1CN(C)S(C)(=O)=O | -4.24% |  |
| CCOC(=O)C1=C(Nc2ccccc2)OCC1=O | 4.43% |  |
| O=C(NCc1cccnc1)/C(=C/c1ccc(-c2ccc(Cl)cc2)o1)S(=O)(=O)c1ccccc1 | -92% |  |
| CC1=CCC2C(=O)N(c3cccc(C(=O)NCc4ccccc4)c3)C(=O)C2C1 (centres undefined) | 11.3% |  |
| Cc1ccc(S(=O)(=O)Nc2cccc3c2O[C@H](CN(C)Cc2ccc(Cl)c(Cl)c2)[C@@H](C)CN([C@@H](C)CO)C3=O)cc1 | 28.7% |  |
| CN(C)c1nc(SCCOC(=O)COc2ccc(Cl)cc2Cl)nc(N(C)C)n1 | -18.6% |  |
| CC(=O)Nc1ccc2c(CSc3nncs3)cc(=O)oc2c1 | -36.6% |  |
| CCCc1cc(=O)oc2cc(C)cc(O)c12 | 29.2% |  |
| COC(=O)[C@]1(Cc2ccccc2)N=C(c2ccc(OCCCO)cc2)O[C@@H]1c1ccccc1CN=[N+]=[N-] | 21.8% [at 10 µM] |  |
| O=[N+]([O-])c1cc(F)c2cccnc2c1O | -22.2% |  |
| Cc1ccc2[nH]c3ccccc3c(=O)c2c1 | 35.3% |  |
| CCN(CC(=O)Nc1ccccc1C(F)(F)F)C(=O)CCSc1ccc(F)cc1 | -15.4% |  |
| O=C(NCc1cccnc1)C1CC(=O)N(C2CCCCC2)C1 (centres undefined) | 8.12% |  |
| O=C(CCNNC(=O)c1ccncc1)NCc1ccccc1 | 17.4% |  |
| O=C(NCc1cccnc1)/C(=C\c1ccc(-c2cccc(Cl)c2)o1)S(=O)(=O)c1ccccc1 | -82.5% |  |
| O=C(NCc1cccnc1)/C(=C\c1ccc(-c2ccc(Cl)c(Cl)c2)o1)S(=O)(=O)c1ccccc1 | -100% |  |
| O=C(Cc1ccccn1)NCC[C@H]1CC[C@@H](NC(=O)Nc2ccc(C(F)(F)F)cc2)[C@@H](CO)O1 | 6.59% |  |
| O=C(NC1=NCCS1)C1CC(=O)N(c2ccccc2)C1 (centres undefined) | -2.16% |  |
| O=C(Nc1cccc2[nH]ncc12)c1ccc(F)cc1 | -26.8% |  |
| O=C(C[C@@H]1CC[C@@H](NC(=O)C2CCC2)[C@H](CO)O1)NCC1CC1 | -10.2% |  |
| CCC(=O)Nc1ccc(C(=O)COC(=O)c2sc(C)nc2C)cc1 | 13.9% |  |
| CC(C)C[C@H]1CNC(=S)N1CC1CCCN1C[C@H](Cc1ccccc1)N1C[C@H](Cc2ccc(O)cc2)N(CC2CCCCCC2)C1=S (some centres undefined) | 26% |  |

| Structure (SMILES) | activation (acetylation increase) | outcome |
| --- | --- | --- |
| CC(N=C1NS(=O)(=O)c2ccccc21)C(=O)NCCCc1ccccc1 (centres undefined) | -53.2% |  |
| CCOc1ccc2nc(NCCNC(=O)Nc3ccccc3)c(C#N)cc2c1 | -44.2% |  |
| Cc1ccccc1OCC(O)CNC1CCC(NCC(O)COc2ccccc2C)CC1 (centres undefined) | -100% |  |
| C[C@H](CO)N1C[C@H](C)[C@H](CN(C)C(=O)CN(C)C)Oc2cc(-c3cncnc3)ccc2S1(=O)=O | 25.6% |  |
| CCN1CCN(Cc2ccc(NC(=O)c3cc(NC(=O)c4cncc(-c5ccc(C#N)cc5)c4)cc(OC)c3)cc2C(F)(F)F)CC1 | -96.9% |  |
| COc1ccc(OCCc2nnc(N)s2)cc1 | 14.7% |  |
| CN(NC(=O)c1ccccc1F)c1nc(C(F)(F)F)nc2ccccc12 | -8.44% |  |
| C[C@@H](C(=O)Nc1nc2ccc(F)cc2s1)N1C(=O)C2CC=CCC2C1=O (some centres undefined) | -25.2% |  |
| C[C@@H]1CN([C@H](C)CO)S(=O)(=O)c2ccc(C#CC3CCCC3)cc2O[C@H]1CN(C)C | 36.3% |  |
| O=C(NCC1CC1)Nc1ccccc1F | -3.11% |  |
| C/C=C/c1ccc2c(c1)O[C@@H](CN(C)C(=O)NC(C)C)[C@H](C)CN([C@H](C)CO)S2(=O)=O | 8.88% |  |
| COc1ccc(-c2ccc(C3[C@@H]4CN(Cc5ccccn5)C[C@H]3N4)cc2)cc1 (some centres undefined) | -17.6% |  |
| Fc1ccc(-c2ccc(C3[C@@H]4CN(Cc5ccccc5)C[C@H]3N4)cc2)cc1 (some centres undefined) | -91.3% [at 21 µM] |  |
| COc1ccccc1CN1C[C@@H]2N[C@H](C1)C2c1ccc(-c2ccccc2)cc1 (some centres undefined) | -3.96% |  |
| COc1cc(CN2C[C@@H]3N[C@H](C2)C3c2ccc(-c3cccc(OC)c3)cc2)cc(OC)c1 (some centres undefined) |  | inactive |
| COc1cccc(-c2ccc(C3[C@@H]4CN(Cc5cccc(F)c5)C[C@H]3N4)cc2)c1 (some centres undefined) | -97.7% [at 21 µM] |  |
| Fc1cccc(CN2C[C@@H]3N[C@H](C2)C3c2ccc(-c3ccccc3)cc2)c1 (some centres undefined) | -98% [at 21 µM] |  |
| Cc1cccc(-c2ccc(C3[C@@H]4CN(Cc5cccc(F)c5)C[C@H]3N4)cc2)c1 (some centres undefined) | -44.5% |  |
| CC1CN(C(=O)COC(=O)[C@@H]2CC(O)CN2S(=O)(=O)c2ccc3c(c2)OCCO3)CC(C)O1 (some centres undefined) | 8.73% |  |
| CCn1c(C)c(C)c2cc(C(=O)NCCN3CCOCC3)ccc21 | -19.1% |  |
| CN1C(C(=O)Nc2ccccn2)=C(O)c2sc(Cl)cc2S1(=O)=O | 9.35% |  |
| CO[C@H]1CN(C)C(=O)c2cc(NS(C)(=O)=O)ccc2OC[C@H](C)N(C(=O)NC(C)C)C[C@H]1C | 19.4% |  |
| C[C@@H]1CN([C@@H](C)CO)S(=O)(=O)c2ccc(C#CC3CCCCC3)cc2O[C@H]1CN(C)Cc1cccnc1 | -47.2% |  |
| CN1CCN2c3ncccc3Cc3ccccc3[C@@H]2C1 | 11.6% |  |

| Structure (SMILES) | activation (acetylation increase) | outcome |
| --- | --- | --- |
| Fc1ccc(/C=C2\CCCC3=C2Nc2ncnn2C3c2ccc(F)cc2)cc1 (centres undefined) | -95.2% |  |
| CC(C)(C)NS(=O)(=O)c1ccc(CCC(=O)N2CCOCC2)cc1 | 0.217% |  |
| CCC(=O)N[C@H]1CC[C@H](CCNC(=O)Nc2ccc(C(F)(F)F)cc2)O[C@H]1CO | -29.5% |  |
| COc1cccc(CN2C[C@@H]3N[C@H](C2)C3c2ccc(-c3ccccc3OC)cc2)c1 (some centres undefined) | -2.92% |  |
| COc1cc(CN2C[C@@H]3N[C@H](C2)C3c2ccc(-c3ccccc3C)cc2)cc(OC)c1 (some centres undefined) | -95.4% |  |
| CC(C)c1ccc(-c2nnn(CC(=O)N3CCCCC3)n2)cc1 | -13% |  |
| Cc1ccc(S(=O)(=O)N2CCCC2)cc1C(=O)O | -7.65% |  |
| CN(C)CCCN(C(=O)CCOc1ccccc1)c1nc2ccc(F)cc2s1 | -99% |  |
| CC(C)[C@H](C)NC(=O)N(C)C[C@@H]1OCc2ccccc2-c2ccccc2C(=O)N([C@@H](C)CO)C[C@H]1C | 15.2% |  |
| C[C@@H]1CN([C@@H](C)CO)C(=O)c2c(c3ccccc3n2C)-c2ccccc2CO[C@H]1CN(C)S(=O)(=O)c1ccsc1 | -6.93% |  |
| CC(C)NC(=O)N(C)C[C@H]1Oc2c(NS(=O)(=O)c3cn(C)cn3)cccc2C(=O)N([C@@H](C)CO)C[C@@H]1C | 16.2% |  |
| CC(C)CC#Cc1cnc2c(c1)C(=O)N([C@@H](C)CO)C[C@@H](C)[C@H](CN(C)C(=O)c1ccccc1)O2 | -31.3% |  |
| CCN(C(=O)COC(=O)/C=C/c1cccc(Cl)c1)c1c(N)n(Cc2ccccc2)c(=O)[nH]c1=O | -4.91% |  |
| Clc1ccccc1OCCCCN1CCCC1 | -20.9% |  |
| CO[C@H]1CN(C)C(=O)c2cc(NS(C)(=O)=O)ccc2OC[C@@H](C)N(C(=O)CC2CC2)C[C@H]1C | -18.1% |  |
| CCOC(=O)CSc1nccc(N(C)C)c1C#N | 4.27% |  |
| O=C(OCc1cnc(Cl)s1)c1cccs1 | 11.2% |  |
| CC(NCc1cccs1)C(=O)NC1CCCCC1 (centres undefined) | -2.99% |  |
| CO[C@@H]1CN(C)C(=O)c2ccc(NC(=O)c3ccc(Oc4ccccc4)cc3)cc2OC[C@@H](C)N(C(C)=O)C[C@H]1C | -36.3% [at 21 µM] |  |
| COc1ccc(S(=O)(=O)N(C)C[C@H]2Oc3ccc(NC(=O)CCN4CCOCC4)cc3C(=O)N([C@@H](C)CO)C[C@@H]2C)cc1 | 4.36% [at 21 µM] |  |
| CSCC[C@H](NC(=O)c1ccc(Br)o1)c1nnc2ccccn12 | -1.9% |  |
| O=C(Nc1ccc([N+](=O)[O-])cn1)c1ccc(Br)o1 | -6.47% |  |
